This is an account of results in PubChem BioAssay AID504841 (National Center for Advancing Translational Sciences (NCATS), 2011).

Several values for one entry are separate records, joined by “and”; a condition that tells them apart may be missing. Equal values may be shown once. Among all 1,100 compounds or so, about 160 (15%) were called active. Inconclusive results (about 36%) are left out. The list is a sample of the results. A number with no mark means an inactive call. Calls come from the whole dose curve; as a rule, active = well fitted inhibition curve with a large enough effect; inconclusive = small, poorly fitted or top-dose-only effect; inactive = no such curve, though single readings can be large or run the other way.
% is set by controls: 0 for no effect and ±100 for the full control effect; potency is the fitted concentration of half-maximal effect.

ATP-dependent DNA helicase Q1 (Homo sapiens), sequence (P46063 whole entry, looked up): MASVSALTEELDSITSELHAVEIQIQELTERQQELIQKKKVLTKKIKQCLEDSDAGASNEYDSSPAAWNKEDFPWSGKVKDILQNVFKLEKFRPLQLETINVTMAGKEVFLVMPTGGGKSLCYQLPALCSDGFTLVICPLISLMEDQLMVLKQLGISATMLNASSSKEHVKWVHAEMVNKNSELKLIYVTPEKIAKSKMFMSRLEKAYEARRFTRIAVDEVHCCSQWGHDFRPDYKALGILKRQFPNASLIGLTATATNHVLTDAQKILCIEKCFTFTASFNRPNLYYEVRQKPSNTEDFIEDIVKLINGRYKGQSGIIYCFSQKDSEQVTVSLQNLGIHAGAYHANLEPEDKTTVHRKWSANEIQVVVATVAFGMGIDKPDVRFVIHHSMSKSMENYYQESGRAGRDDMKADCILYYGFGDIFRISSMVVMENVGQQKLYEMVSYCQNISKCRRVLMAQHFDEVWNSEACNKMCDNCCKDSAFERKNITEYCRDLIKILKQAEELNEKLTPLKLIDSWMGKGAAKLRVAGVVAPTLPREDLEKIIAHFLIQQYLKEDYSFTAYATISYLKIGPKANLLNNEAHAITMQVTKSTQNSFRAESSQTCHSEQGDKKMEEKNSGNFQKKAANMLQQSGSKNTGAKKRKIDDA

The assay has as its target ATP-dependent DNA helicase Q1 (Homo sapiens) (UniProt P46063). Put plainly: Confirmation qHTS Assay for Inhibitors of RecQ-Like Dna Helicase 1 (RECQ1) - Round 2 Cherry Picks. Note: nearly all actives have a fitted effect of over 50% in size. Particulars: recombinant RECQ1 DNA unwinding, red fluorescence; series mostly up to 119 µM; activity, negative = inhibition: at the top concentration. An excerpt: Survival of cells and the faithful propagation of the genome depend on elaborate mechanisms of detecting and repairing DNA damage. Treatment of advanced cancer relies on radiation therapy or chemotherapy, which kill cancer cells by causing extensive DNA damage. It is often found, that cancer cells develop resistance to therapy through enhanced activity of DNA repair functions; this has led to an increased interest in developing drugs that interfere with DNA repair, which could sensitize cancer cells to conventional therapy. This validation qHTS assay pertains to human RECQ1, which is important in resolving abnormal DNA structures formed during replication or homologous recombination. Shutting down the expression of RECQ1 leads to chromosomal instability and higher radiation sensitivity in cultured cells. […] The validation assay was a fluorescence quenching based kinetic qHTS for RECQ1 Helicase DNA unwinding. The activity was measured as ATP-dependent separation of a 20-bp DNA duplex extended by 30-nt single-stranded tails (forked duplex). The forked DNA substrate was tagged with rhodamine fluorophore (carboxytetramethyl rhodamine, TAMRA) and BHQ-2 (Black Hole Quencher 2) dark quencher. Strand separation results in an increase in the fluorescence of TAMRA (excitation 525 nm, emission 598 nm). This substrate construct operates in a red-shifted region where very few compound library members have been noted to fluoresce (PubChem AIDs 593 and 594). An additional feature of the assay is the inclusion of 2.5 ug/ml poly (dIdC), to reduce interference by compounds such as DNA intercalators, a major source of false inhibitors. NIH Chemical Genomics Center [NCGC] NIH Molecular Libraries Probe Centers Network [MLPCN] MLPCN Grant: MH087284-01 Assay Submitter (PI): Opher Gileadi, Structural Genomics Consortium, University of Oxford
Three uL of reaction buffer (25 mM Tris-HCl (pH 8.0), 5 mM NaCl, 2 mM MgCl2, 1mM DTT, 0.01% Tween- 20, and 2.5 ug/ml poly(dI-dC), including enzyme (50 nM RECQ1T1), were dispensed into a 1536-well Greiner black assay plate via solenoid-valve based nanoliter dispensers. Compounds (23 nl each in columns 5-48) and control (23 nl each in column 2 as dose-response) were transferred via a Kalypsys pintool equipped with a 1536-pin array. The plates were incubated for 15 min at room temperature, and then 1 ul of substrates (200 nM DNA and 2 mM ATP, final concentrations) was added to start the reaction. The plate was transferred into a ViewLux high-throughput CCD imager where the reaction progress was measured in a discontinuous kinetic mode (two reads spaced 2 hours apart, with intermediate room temperature incubation of the covered assay plate) by using standard red-fluorescence optics (excitation filter 525 nm, emission filter 598 nm). Enzyme-free and vehicle (DMSO) controls were included for signal normalization.
`Cc1ccc(Cc2cnc(N)s2)o1`: the “activity, negative = inhibition” value is -4.53%. `COC(C(=O)Nc1ccc(S(=O)(=O)Nc2ccc(C)c(C)c2)cc1)c1ccccc1` (stereo not drawn): the “activity, negative = inhibition” value is -14.3%.

Consider `COc1c(O)cc2oc(-c3ccc(O)c(O)c3)cc(=O)c2c1O`, for which the Potency is 4.47 µM (active) and 2 µM (active). As to `Cc1ccnc2nc(C(=O)Nc3nnc(-c4ccccc4)o3)nn12`, the “activity, negative = inhibition” value is -16.8%.

Consider `O=C1c2ccccc2C(=O)N1Cc1cc(-c2ccccc2Cl)no1`, for which the “activity, negative = inhibition” value is -18%. `c1ccc2c(NC3C4CC5CC(C4)CC3C5)nc(N3CCOCC3)nc2c1` (stereo not drawn): the “activity, negative = inhibition” value is -24.3%. Take `O=C(NCCCN1CCCCCC1)c1ccc(N2CCCC2=O)cc1`: the “activity, negative = inhibition” value is -2.14%. With `Oc1ccc(N=Cc2sc3ccccc3c2Cl)cc1`, the “activity, negative = inhibition” value is -11.5%. Take `COc1ccc2[nH]c3c(C)c4cc[n+](C)cc4c(C)c3c2c1`: the Potency is 2.51 µM (active).

In the case of `CCC(c1nnnn1Cc1ccco1)N(Cc1cc2cc(OC)ccc2[nH]c1=O)C1CCCCC1` (stereo not drawn), the “activity, negative = inhibition” value is -21.4%. The same measure, in the same setting: next, `COc1ccc(OCC(=O)Nc2nnc(-c3ccco3)s2)cc1`: -18.5%.

`O=C(CSc1ccc(-c2ccco2)nn1)NCc1ccc2c(c1)OCO2`: the “activity, negative = inhibition” value was -23.4%.

In the case of `CCCCOC(=O)c1ccc(NC(c2ccc(C)cc2)P(=O)(OC)OC)cc1` (stereo not drawn), the “activity, negative = inhibition” value is -16.6%. For the compound `CC(Oc1cccc(NC(=O)c2cccs2)c1)C(=O)c1ccccc1` (stereo not drawn), the “activity, negative = inhibition” value was -15.7%. For `COc1cccc(NC(=S)C(C#N)=C2N(C)c3ccccc3N2C)c1`, the “activity, negative = inhibition” value is -0.219%. `COC(=O)Cc1cc(=O)n(-c2nc3ccccc3s2)[nH]1`: the “activity, negative = inhibition” value was -11.9%.

As for `CN1C(=O)/C(=C/c2ccco2)SC1=Nc1cccc(C(=O)O)c1`, the “activity, negative = inhibition” value was -25.9%.

With `COc1ccc(NC(=O)CSc2nc(NS(=O)(=O)c3ccc(C)cc3)cc(=O)[nH]2)cc1`, the “activity, negative = inhibition” value was -17.4%. For `Oc1c(C=Nc2cccc3nsnc23)ccc2ccccc12`, the Potency is 39.8 µM (active). `COc1ccc(Cl)cc1C(=O)NNC(=S)NC(=O)/C=C/c1ccco1`: the “activity, negative = inhibition” value was -2.87%. On to `Cc1cccc(-n2nc3c(c2NC(=O)c2ccc(Br)o2)CSC3)c1C`, for which the “activity, negative = inhibition” value is -41.9%. On to `O=C(CN1CCN(c2ccc(O)cc2)CC1)Nc1cc(S(=O)(=O)N2CCOCC2)ccc1Cl`, for which the “activity, negative = inhibition” value was -16.7%.

For `CCc1cc(C(c2ccccc2OC)N2CCOCC2)c(NC(=O)c2ccccc2)s1` (stereo not drawn), the “activity, negative = inhibition” value was -9.28%.

Consider `COc1cc(C(=O)NCc2nnc(SCC(=O)Nc3nc4ccc(C)cc4s3)o2)cc(OC)c1OC`, for which the “activity, negative = inhibition” value was -7.03%.

For `O=C(NCCN1C(=O)S/C(=C\c2cccnc2)C1=O)c1ccc(S(=O)(=O)N2CCCC2)cc1`, the “activity, negative = inhibition” value is -0.658%. For `CC(C)Cn1c(N)c(C(=O)NCc2cccs2)c2nc3ccccc3nc21`, the “activity, negative = inhibition” value is -24.6%. `COc1ccc(/C(N)=N/OC(=O)CCCc2ccccc2)cc1`: the “activity, negative = inhibition” value was -17.6%. `CCC(C)Cn1c(O)cc2nn(-c3nc4ccccc4s3)c(=O)c-2c1C` (stereo not drawn): the “activity, negative = inhibition” value is 0.169%. For the compound `COCCNC(=O)Nc1ccc2nc(-c3ccco3)c(-c3ccco3)nc2c1`, the “activity, negative = inhibition” value was -28.3%. On to `CC(C)C1N=C2c3ccccc3N=C(SCC(=O)c3ccc(O)c(O)c3)N2C1=O` (stereo not drawn), for which the Potency was 3.16 µM (active). Consider `CCN(CC)c1ccc2oc(=O)c(C)nc2c1`, for which the Potency was 50.1 µM (active). With `NC1=NC(=O)C(Cc2cccc(Cl)c2Cl)S1` (stereo not drawn), the “activity, negative = inhibition” value was -8.17%. For the compound `CCc1ccc2nc3sc(C(=O)Nc4nnc(CC)s4)c(N)c3cc2c1`, the Potency was 39.8 µM (active).
